Experimental data: the supplement of paper PMC11732987, “Enantioselective OTUD7B fragment discovery through chemoproteomics screening and high-throughput optimisation” (Communications Chemistry, 2025)

Key:
Assay in all cases: log2 ratio of Biotin-Ahx-Ub-VS probe labelling (fragment/DMSO); higher = less target engagement (more negative = stronger competition), active = hit call of the paper (q ≤ 0.05, log2 ratio ≤ -1)
Conditions in all cases: compound concentration: 200 uM; treatment time: 3 h
[1] = molecular target: T1, USP42 (UniProt Q9H9J4)
T1 sequence (whole entry): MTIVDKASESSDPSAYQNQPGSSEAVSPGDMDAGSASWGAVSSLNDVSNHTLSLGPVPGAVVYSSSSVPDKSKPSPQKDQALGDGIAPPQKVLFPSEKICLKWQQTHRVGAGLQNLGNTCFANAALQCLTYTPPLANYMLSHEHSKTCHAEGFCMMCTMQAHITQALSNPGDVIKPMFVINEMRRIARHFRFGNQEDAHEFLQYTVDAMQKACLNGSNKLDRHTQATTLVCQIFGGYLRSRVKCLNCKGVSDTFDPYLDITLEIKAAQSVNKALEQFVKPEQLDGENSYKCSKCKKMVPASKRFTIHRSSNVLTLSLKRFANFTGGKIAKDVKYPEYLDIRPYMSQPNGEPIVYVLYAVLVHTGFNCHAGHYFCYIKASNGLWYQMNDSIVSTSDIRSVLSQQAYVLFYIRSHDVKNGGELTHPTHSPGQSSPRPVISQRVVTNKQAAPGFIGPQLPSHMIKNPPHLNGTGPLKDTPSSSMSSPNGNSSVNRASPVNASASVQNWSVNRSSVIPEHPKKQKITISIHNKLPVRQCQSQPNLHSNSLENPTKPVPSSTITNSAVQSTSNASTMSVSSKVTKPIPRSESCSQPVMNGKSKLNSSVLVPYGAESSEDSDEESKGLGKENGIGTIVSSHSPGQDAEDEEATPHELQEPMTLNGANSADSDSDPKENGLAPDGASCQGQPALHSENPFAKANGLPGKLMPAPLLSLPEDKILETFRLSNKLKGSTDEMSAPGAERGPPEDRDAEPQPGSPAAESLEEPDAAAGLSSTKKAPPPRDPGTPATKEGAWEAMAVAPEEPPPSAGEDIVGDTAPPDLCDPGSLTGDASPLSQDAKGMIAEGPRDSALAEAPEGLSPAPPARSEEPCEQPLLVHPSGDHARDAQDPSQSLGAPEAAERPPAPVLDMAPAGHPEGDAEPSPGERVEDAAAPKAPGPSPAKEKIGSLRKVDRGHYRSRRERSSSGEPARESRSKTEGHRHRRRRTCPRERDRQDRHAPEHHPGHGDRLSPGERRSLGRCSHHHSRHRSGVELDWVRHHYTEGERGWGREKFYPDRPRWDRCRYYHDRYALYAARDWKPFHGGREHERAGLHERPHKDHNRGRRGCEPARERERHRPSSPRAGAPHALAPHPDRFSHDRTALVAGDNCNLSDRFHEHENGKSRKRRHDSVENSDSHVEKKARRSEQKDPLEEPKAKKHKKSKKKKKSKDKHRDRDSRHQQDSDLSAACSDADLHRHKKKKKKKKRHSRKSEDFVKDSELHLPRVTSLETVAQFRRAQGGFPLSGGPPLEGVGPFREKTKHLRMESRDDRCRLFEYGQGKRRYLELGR
Method in brief: (§1)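 HEK293T lysate (495 µg per sample, in Tris/CHAPS/IGEPAL buffer with protease inhibitors) was exposed in triplicate for 3 h to fragment at 200 µM or to vehicle, then to Biotin-Ahx-Ub-VS at 0.5 µM final for 1 h. Labelled DUBs were enriched on NeutrAvidin, digested with LysC and trypsin, and analysed by diaPASEF LC-MS/MS. Spectronaut label-free quantities were normalised to the global median, and values are average log2 ratios of fragment over vehicle from an unpaired t-test. Only proteins with ≥2 unique peptides were used.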

[2] = molecular target: USP46 (UniProt P62068)
Sequence of USP46 (P62068 whole entry): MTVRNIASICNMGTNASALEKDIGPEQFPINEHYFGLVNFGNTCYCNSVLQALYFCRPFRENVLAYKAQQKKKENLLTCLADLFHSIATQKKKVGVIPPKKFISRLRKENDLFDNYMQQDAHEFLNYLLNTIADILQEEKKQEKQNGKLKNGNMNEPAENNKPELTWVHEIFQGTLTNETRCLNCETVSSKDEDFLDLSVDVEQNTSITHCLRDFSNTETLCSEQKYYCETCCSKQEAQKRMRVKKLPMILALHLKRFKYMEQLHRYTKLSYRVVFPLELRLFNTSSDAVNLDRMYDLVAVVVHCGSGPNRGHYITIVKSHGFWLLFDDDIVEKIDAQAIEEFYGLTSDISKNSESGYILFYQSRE
Method in brief: as §1

[3] = molecular target: T2, USP47 (UniProt Q96K76)
T2 sequence (whole entry): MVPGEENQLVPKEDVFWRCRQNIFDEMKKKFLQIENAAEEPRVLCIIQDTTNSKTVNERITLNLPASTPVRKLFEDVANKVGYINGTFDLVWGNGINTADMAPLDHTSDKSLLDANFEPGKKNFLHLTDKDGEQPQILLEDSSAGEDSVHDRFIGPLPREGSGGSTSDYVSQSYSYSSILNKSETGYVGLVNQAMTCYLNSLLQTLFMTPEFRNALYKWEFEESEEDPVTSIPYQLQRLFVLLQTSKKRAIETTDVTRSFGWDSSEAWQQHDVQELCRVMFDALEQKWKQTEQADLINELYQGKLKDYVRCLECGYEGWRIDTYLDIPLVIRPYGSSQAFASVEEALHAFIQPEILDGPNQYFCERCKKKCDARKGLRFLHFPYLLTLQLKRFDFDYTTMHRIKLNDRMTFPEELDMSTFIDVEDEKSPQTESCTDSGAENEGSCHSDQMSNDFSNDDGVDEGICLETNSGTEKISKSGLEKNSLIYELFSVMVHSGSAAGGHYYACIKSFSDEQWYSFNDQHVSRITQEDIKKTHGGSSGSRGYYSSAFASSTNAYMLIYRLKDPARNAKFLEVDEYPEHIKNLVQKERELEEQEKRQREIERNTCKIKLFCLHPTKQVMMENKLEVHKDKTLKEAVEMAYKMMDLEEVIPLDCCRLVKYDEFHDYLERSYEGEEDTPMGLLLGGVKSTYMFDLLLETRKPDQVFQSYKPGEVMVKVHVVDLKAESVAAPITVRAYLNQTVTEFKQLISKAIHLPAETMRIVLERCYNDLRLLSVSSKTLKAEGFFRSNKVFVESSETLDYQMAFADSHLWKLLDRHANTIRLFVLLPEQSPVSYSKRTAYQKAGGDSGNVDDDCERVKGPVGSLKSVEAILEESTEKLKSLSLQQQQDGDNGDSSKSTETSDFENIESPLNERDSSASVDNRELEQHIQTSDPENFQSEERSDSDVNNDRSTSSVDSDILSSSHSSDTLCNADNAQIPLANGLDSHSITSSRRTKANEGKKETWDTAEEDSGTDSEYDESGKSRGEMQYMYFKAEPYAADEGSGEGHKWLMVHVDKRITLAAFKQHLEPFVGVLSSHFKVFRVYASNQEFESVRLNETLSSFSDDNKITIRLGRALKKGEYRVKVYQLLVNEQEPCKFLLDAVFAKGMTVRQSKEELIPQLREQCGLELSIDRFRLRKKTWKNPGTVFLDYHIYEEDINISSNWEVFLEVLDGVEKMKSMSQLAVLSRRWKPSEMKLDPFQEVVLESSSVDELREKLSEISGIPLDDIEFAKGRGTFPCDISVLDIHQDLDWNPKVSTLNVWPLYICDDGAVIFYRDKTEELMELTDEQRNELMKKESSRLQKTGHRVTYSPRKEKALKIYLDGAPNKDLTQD
Method in brief: as §1

[4] = molecular target: T3, USP48 (UniProt Q86UV5)
T3 sequence (whole entry): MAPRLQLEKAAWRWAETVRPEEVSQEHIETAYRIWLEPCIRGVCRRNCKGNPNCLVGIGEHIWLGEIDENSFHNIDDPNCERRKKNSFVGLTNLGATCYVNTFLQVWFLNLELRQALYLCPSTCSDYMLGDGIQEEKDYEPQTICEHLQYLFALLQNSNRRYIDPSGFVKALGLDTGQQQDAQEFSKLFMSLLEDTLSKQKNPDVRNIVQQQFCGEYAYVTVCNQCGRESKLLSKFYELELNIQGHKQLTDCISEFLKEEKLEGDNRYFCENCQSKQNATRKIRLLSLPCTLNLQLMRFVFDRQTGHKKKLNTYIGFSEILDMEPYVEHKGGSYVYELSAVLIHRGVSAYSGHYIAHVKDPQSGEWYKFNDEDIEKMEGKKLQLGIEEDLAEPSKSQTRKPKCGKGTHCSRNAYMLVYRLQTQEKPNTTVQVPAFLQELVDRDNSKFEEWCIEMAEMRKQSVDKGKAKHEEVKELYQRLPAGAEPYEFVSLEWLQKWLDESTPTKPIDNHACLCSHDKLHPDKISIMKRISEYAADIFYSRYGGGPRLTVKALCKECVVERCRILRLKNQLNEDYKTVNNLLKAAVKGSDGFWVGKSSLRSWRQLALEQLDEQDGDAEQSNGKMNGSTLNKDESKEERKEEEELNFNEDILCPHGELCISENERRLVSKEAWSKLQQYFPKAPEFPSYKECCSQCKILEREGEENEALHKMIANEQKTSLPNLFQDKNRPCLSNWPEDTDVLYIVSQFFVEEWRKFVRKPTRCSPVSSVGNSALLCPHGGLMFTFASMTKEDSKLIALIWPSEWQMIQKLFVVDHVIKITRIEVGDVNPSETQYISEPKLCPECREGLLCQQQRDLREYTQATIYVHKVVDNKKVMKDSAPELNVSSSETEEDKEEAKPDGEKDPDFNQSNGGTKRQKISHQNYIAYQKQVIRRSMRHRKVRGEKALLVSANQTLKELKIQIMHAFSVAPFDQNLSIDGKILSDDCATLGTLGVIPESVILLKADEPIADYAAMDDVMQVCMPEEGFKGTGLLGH
Method in brief: as §1

[5] = molecular target: T4, USP5 (UniProt P45974)
T4 sequence (whole entry): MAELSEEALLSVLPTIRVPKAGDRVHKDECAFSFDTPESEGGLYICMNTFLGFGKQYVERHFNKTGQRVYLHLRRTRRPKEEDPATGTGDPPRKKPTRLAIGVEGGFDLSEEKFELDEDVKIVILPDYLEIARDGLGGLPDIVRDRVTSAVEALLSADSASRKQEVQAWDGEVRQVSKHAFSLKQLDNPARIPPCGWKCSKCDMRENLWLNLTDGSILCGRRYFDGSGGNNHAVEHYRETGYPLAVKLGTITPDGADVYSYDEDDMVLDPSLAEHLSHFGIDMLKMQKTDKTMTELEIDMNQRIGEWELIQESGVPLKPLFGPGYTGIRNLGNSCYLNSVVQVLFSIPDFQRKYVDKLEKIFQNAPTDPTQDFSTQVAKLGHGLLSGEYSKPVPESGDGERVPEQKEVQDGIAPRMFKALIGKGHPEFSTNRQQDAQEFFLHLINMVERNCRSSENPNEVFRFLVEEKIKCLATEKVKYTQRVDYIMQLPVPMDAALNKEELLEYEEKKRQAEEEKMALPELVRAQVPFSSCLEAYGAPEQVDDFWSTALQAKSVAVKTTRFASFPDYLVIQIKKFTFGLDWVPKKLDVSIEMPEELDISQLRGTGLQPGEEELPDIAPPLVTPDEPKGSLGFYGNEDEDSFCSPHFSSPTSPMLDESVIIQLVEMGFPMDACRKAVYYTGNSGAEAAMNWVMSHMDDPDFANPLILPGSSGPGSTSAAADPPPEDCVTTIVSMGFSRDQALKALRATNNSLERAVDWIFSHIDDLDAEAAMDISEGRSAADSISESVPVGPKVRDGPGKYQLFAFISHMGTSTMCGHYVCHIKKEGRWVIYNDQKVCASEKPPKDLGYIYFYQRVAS
Method in brief: as §1

[6] = molecular target: USP54 (UniProt Q70EL1)
Sequence of USP54 (Q70EL1 whole entry): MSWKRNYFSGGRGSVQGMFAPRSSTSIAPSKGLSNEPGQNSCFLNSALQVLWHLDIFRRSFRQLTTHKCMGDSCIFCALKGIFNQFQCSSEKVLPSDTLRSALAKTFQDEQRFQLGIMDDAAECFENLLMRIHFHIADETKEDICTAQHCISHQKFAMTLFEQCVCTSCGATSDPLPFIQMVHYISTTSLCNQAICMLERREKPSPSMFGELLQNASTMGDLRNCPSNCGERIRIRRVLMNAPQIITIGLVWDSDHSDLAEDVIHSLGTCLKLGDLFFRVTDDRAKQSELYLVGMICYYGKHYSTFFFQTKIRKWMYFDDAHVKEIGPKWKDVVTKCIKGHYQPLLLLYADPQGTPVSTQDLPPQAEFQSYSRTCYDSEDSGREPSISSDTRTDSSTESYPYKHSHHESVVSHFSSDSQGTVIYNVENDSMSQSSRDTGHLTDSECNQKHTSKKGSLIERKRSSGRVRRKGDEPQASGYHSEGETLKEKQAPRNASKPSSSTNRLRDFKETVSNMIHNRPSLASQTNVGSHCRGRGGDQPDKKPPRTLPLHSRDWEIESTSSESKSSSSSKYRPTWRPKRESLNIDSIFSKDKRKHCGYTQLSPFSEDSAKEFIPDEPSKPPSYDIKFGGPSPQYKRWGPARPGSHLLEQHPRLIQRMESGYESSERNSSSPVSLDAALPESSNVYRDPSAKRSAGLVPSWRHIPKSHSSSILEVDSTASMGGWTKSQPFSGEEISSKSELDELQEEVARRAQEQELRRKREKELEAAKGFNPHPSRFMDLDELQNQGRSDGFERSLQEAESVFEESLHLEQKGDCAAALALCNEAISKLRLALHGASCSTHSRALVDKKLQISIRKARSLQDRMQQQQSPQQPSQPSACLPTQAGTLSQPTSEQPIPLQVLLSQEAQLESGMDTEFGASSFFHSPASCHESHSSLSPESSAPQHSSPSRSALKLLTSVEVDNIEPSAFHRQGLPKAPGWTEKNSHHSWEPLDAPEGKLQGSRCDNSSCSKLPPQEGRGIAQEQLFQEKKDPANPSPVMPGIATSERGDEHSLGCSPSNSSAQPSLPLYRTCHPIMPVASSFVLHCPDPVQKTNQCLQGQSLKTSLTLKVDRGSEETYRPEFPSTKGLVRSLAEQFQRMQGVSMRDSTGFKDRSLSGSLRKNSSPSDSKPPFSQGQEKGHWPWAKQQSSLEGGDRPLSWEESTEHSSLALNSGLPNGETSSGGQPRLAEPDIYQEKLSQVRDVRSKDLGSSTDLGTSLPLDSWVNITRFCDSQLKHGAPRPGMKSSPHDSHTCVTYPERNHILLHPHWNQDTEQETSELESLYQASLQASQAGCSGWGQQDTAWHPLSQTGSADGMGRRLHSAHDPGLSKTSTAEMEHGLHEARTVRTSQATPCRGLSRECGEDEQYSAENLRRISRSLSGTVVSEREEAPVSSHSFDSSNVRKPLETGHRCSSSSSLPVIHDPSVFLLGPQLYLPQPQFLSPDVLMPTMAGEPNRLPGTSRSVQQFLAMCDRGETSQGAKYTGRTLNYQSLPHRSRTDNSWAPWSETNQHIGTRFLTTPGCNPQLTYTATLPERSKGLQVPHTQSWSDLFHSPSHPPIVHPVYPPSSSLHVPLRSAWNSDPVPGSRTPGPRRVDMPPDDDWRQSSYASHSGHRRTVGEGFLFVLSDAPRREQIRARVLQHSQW
Method in brief: as §1

[7] = molecular target: USP7 (UniProt Q93009)
Sequence of USP7 (Q93009 whole entry, looked up): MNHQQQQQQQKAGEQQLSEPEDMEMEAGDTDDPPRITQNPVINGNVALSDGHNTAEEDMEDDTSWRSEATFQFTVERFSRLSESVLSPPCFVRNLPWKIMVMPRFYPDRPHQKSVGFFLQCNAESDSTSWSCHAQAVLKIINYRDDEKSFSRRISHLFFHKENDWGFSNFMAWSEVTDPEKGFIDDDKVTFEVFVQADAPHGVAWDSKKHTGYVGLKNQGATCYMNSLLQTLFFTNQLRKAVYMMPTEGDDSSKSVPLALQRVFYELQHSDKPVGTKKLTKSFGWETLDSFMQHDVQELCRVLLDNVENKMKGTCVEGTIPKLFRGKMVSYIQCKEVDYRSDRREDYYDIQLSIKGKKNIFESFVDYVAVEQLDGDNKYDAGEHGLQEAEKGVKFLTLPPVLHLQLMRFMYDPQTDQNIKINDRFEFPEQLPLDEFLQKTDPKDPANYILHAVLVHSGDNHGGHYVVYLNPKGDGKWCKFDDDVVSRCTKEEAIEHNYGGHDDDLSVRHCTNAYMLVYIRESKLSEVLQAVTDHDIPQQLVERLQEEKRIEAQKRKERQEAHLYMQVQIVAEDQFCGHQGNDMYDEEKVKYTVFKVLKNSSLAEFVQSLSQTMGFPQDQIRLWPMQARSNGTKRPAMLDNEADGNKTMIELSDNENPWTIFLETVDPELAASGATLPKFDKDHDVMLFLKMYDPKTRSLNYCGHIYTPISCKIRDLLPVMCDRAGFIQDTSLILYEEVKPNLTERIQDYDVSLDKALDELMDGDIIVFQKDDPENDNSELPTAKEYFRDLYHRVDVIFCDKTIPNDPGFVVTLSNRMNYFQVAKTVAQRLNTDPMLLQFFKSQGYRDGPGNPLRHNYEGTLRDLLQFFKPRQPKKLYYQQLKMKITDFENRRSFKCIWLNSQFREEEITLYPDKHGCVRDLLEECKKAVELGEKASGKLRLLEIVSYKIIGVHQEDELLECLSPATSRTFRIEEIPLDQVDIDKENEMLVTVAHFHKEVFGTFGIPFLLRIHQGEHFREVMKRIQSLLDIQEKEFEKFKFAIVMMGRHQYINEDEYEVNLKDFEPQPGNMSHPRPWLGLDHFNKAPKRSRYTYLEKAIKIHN
Method in brief: as §1

[8] = molecular target: T5, USP8 (UniProt P40818)
T5 sequence (whole entry): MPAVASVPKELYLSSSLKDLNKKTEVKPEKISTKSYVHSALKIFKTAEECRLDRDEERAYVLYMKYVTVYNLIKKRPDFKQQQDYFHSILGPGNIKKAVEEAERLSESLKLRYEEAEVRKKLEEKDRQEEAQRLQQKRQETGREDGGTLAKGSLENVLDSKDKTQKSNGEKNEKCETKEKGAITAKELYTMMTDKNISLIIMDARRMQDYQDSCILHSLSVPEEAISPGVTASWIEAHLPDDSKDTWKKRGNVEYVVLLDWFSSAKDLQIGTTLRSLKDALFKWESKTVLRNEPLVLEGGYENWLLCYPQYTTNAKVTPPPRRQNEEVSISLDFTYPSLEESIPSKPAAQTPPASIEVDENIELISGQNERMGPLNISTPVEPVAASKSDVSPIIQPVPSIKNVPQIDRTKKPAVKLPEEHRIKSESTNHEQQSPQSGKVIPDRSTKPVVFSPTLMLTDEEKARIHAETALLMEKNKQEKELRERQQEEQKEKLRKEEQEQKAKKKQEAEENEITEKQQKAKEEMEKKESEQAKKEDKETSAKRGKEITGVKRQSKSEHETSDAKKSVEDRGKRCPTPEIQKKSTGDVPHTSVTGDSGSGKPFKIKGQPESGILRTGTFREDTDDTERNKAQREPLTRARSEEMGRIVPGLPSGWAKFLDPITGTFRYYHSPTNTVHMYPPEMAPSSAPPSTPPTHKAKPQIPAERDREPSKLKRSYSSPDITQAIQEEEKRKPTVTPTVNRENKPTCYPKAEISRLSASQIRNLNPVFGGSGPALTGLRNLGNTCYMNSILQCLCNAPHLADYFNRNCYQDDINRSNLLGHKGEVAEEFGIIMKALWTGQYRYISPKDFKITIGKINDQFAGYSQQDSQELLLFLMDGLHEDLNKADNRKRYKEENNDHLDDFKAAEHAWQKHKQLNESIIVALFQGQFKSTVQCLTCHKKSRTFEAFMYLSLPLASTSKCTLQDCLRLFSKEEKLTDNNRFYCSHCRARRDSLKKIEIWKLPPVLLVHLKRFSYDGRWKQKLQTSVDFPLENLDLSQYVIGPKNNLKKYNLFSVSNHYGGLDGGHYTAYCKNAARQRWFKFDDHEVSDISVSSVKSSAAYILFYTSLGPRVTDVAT
Method in brief: as §1

Measured: log2 ratio of Biotin-Ahx-Ub-VS probe labelling

O=C(CCl)NC(Cn1ccccc1=O)c1ccccc1 (stereo not drawn)
inactive: [1] -0.346 | [2] 0.258 | [3] -0.4 | [4] 0.0761 | [5] 0.132 | [6] 0.317 | [7] -0.205 | [8] -0.0535
